About 79,000 compounds went through this panel and 15% of them were active in at least one assay; those are over-represented in the sample as a whole. Active and inactive are the calls of the source. Cut-off read from the data, not from the text of the source: active = growth inhibition above about 70%; inactive = the rest.
Legend:
[1] = NCI Yeast Anticancer Drug Screen. Data for the mec2-1 strain (AID 157); settings: S. cerevisiae mec2-1 strain, stronger effect = higher value
In short: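 Vehicle-treated cultures served as reference for growth inhibition of compound-exposed mec2-1 yeast.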

[2] = NCI Yeast Anticancer Drug Screen. Data for the rad14 strain (AID 159);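 note: 0% = growth of vehicle-treated control cultures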; settings: S. cerevisiae rad14 strain growth inhibition, stronger effect = higher value
In short: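 Readout: yeast growth inhibition, referenced to vehicle-only cultures. Strain bears a defined alteration in DNA damage repair.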

[3] = NCI Yeast Anticancer Drug Screen. Data for the sgs1 mgt1 strain (AID 161);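 note: 0% = growth of cultures given vehicle only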; settings: S. cerevisiae sgs1 mgt1 strain, stronger effect = higher value
In short: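 Read-out: growth inhibition vs vehicle controls. Cells: mutant yeast strain deficient in DNA damage repair.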

[4] = NCI Yeast Anticancer Drug Screen. Data for the CLN2oe strain (AID 163);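 note: 0% = growth of vehicle-only control cultures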; settings: S. cerevisiae CLN2oe strain, stronger effect = higher value
In short: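 Inhibition relative to vehicle-treated yeast is reported. Cells: strain with genetic alteration in cell-cycle control, grown with compound.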

[5] = NCI Yeast Anticancer Drug Screen. Data for the bub3 strain (AID 167); settings: S. cerevisiae bub3 mutant strain, stronger effect = higher value
In short: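 Part of a panel of yeast mutants defective in DNA damage repair or cell cycle regulation. Each strain is grown with compound, and inhibition is calculated relative to solvent-treated cultures.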

[6] = NCI Yeast Anticancer Drug Screen. Data for the wt2 strain (AID 169);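 note: 0% = growth of vehicle-treated yeast cultures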; settings: S. cerevisiae wt2 strain growth inhibition, stronger effect = higher value
In short: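 Inhibition of yeast growth was determined after compound treatment, normalised to controls receiving only vehicle.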

[7] = NCI Yeast Anticancer Drug Screen. Data for the mlh1 strain (AID 171);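 note: 0% = growth of vehicle-treated control cultures of the same strain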; settings: S. cerevisiae mlh1 strain growth inhibition, stronger effect = higher value
In short: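 Vehicle-normalised growth inhibition of a repair- or checkpoint-altered yeast strain following compound treatment.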

[8] = NCI Yeast Anticancer Drug Screen. Data for the sgs1 strain (AID 173);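 note: 0% = growth of vehicle-only control cultures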; settings: S. cerevisiae sgs1 mutant, stronger effect = higher value
In short: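 Screen format: yeast with repair or checkpoint alterations, compound exposure, growth read relative to vehicle.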

[9] = NCI Yeast Anticancer Drug Screen. Data for the mlh1 rad18 strain (AID 175); settings: S. cerevisiae mlh1 rad18 strain growth inhibition, stronger effect = higher value
In short: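 Vehicle-treated cultures served as the reference for growth inhibition in a yeast strain carrying DNA damage repair alterations exposed to each compound.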

[10] = NCI Yeast Anticancer Drug Screen. Data for the rad18 strain (AID 177); settings: S. cerevisiae rad18 mutant growth inhibition, stronger effect = higher value
In short: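 Test articles were incubated with altered yeast defective in DNA damage repair. Results are given as inhibition of growth versus vehicle.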

[11] = NCI Yeast Anticancer Drug Screen. Data for the rad52 strain (AID 147);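 note: 0% = growth of vehicle-treated control cultures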; settings: S. cerevisiae rad52 mutant growth inhibition, stronger effect = higher value
In short: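 Vehicle-treated cultures served as the reference for growth inhibition of compound-exposed yeast bearing a DNA repair mutation.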

[12] = NCI Yeast Anticancer Drug Screen. Data for the wt1 strain (AID 149);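 note: 0% = growth of vehicle-treated wt1 cultures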; settings: S. cerevisiae wt1 strain (SPY 50644) growth inhibition, stronger effect = higher value
In short: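 The wt1 strain was treated with compounds, and growth was compared with vehicle-treated cultures to give inhibition.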

[13] = NCI Yeast Anticancer Drug Screen. Data for the rad50EPP+ strain (AID 151);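 note: 0% = growth of vehicle-treated control cultures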; settings: S. cerevisiae rad50 mutant strain, stronger effect = higher value
In short: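 In this screen, rad50EPP+ yeast were exposed to compounds. Growth inhibition was scored against vehicle-treated controls.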

[14] = NCI Yeast Anticancer Drug Screen. Data for the mgt1 strain (AID 153); settings: S. cerevisiae mgt1 mutant growth inhibition, stronger effect = higher value
In short: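 mgt1 strain exposed; growth vs vehicle control recorded as inhibition.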

[15] = NCI Yeast Anticancer Drug Screen. Data for the rad50 strain (AID 155);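 note: 0% = growth of vehicle-only cultures of the same strain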; settings: S. cerevisiae rad50 strain growth inhibition, stronger effect = higher value
In short: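 Cells are treated with compound, grown, and their growth is then scored against vehicle-only cultures of the same repair-deficient yeast strain.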

[16] = NCI Yeast Anticancer Drug Screen. Data for the cln2 rad14 strain (AID 165);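 note: 0% = growth equal to vehicle treated cultures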; settings: S. cerevisiae cln2 rad14 strain, stronger effect = higher value
In short: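 Each compound was tested on cln2 rad14 yeast. Inhibition of growth was calculated against vehicle-exposed controls.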

[17] = at 5.0 µM (retest, dose inferred, filed as 0.5)
[18] = at 50.0 µM (retest, dose inferred, filed as 5.0)

Measured: growth inhibition

COP(=O)(OC)/C(=C\C1=CN(C(c2ccccc2)(c2ccccc2)c2ccccc2)CN1)NC=O
active: [1]; at 50.0 µM 98.3% | [1]; at 100.0 µM 97% | [2]; at 100.0 µM 96% | [3]; at 50.0 µM 98.3% | [4]; at 100.0 µM 95% | [5]; at 50.0 µM 96.2% | [5]; at 100.0 µM 94% | [6]; at 100.0 µM 96% | [7]; at 33.0 µM 71% | [7]; at 100.0 µM 96% | [8]; at 33.0 µM 79% | [8]; at 100.0 µM 97% | [9]; at 50.0 µM 97% | [10]; at 100.0 µM 95%
inactive: [1]; [17] -10% | [1]; at 11.0 µM 30% | [1]; at 33.0 µM 68% | [1]; [18] -4% | [2]; at 1.2 µM 4% | [2]; at 3.7 µM -1% | [2]; at 11.0 µM -5% | [2]; at 33.0 µM 65% | [3]; [17] -9% | [3]; [18] 0% | [4]; at 1.2 µM 3% | [4]; at 3.7 µM 8% | [4]; at 11.0 µM -8% | [4]; at 33.0 µM 25% | [5]; at 1.2 µM -27% | [5]; at 3.7 µM -41% | [5]; [17] -7% | [5]; at 11.0 µM -41% | [5]; at 33.0 µM 33% | [5]; [18] 2% | [6]; at 1.2 µM -10% | [6]; at 3.7 µM -13% | [6]; at 11.0 µM -6% | [6]; at 33.0 µM 34% | [7]; at 1.2 µM 1% | [7]; at 3.7 µM -13% | [7]; at 11.0 µM -8% | [8]; at 1.2 µM 13% | [8]; at 3.7 µM 20% | [8]; at 11.0 µM 12% | [9]; [17] -22% | [9]; [18] -8% | [10]; at 1.2 µM -7% | [10]; at 3.7 µM -18% | [10]; at 11.0 µM -13% | [10]; at 33.0 µM 40%

CC(C)(CN1CCCCC1)C(=O)CC(SCCS(=O)(=O)O)c1ccc(Br)cc1 (stereo unspecified)
inactive: [11]; at 1.2 µM 1% | [11]; at 3.7 µM 6% | [11]; at 11.0 µM 9% | [11]; at 33.0 µM 22% | [11]; at 100.0 µM 54% | [12]; at 1.2 µM 3% | [12]; at 3.7 µM 6% | [12]; at 11.0 µM 9% | [12]; at 33.0 µM 11% | [12]; at 100.0 µM 24% | [13]; at 1.2 µM -2% | [13]; at 3.7 µM -4% | [13]; at 11.0 µM -4% | [13]; at 33.0 µM 0% | [13]; at 100.0 µM 14% | [14]; at 1.2 µM -1% | [14]; at 3.7 µM 0% | [14]; at 11.0 µM 8% | [14]; at 33.0 µM 21% | [14]; at 100.0 µM 59% | [15]; at 1.2 µM -2% | [15]; at 3.7 µM -5% | [15]; [17] 13% | [15]; at 11.0 µM -1% | [15]; at 33.0 µM 24% | [15]; [18] 32% | [15]; at 100.0 µM 50% | [1]; at 1.2 µM 1% | [1]; at 3.7 µM 6% | [1]; [17] -7% | [1]; at 11.0 µM 14% | [1]; at 33.0 µM 18% | [1]; [18] 11% | [1]; at 50.0 µM 52.9% | [1]; at 100.0 µM 36% | [2]; at 1.2 µM 6% | [2]; at 3.7 µM 19% | [2]; at 11.0 µM 42% | [2]; at 33.0 µM 39% | [2]; at 100.0 µM 51% | [3]; [17] 5% | [3]; [18] 4% | [3]; at 50.0 µM 68.5% | [16]; [17] 13% | [16]; [18] 26% | [16]; at 50.0 µM 56.7% | [5]; at 1.2 µM 1% | [5]; at 3.7 µM 6% | [5]; [17] -4% | [5]; at 11.0 µM 17% | [5]; at 33.0 µM 29% | [5]; [18] 56% | [5]; at 100.0 µM 61% | [6]; at 1.2 µM 1% | [6]; at 3.7 µM 3% | [6]; at 11.0 µM 11% | [6]; at 33.0 µM 24% | [6]; at 100.0 µM 46% | [7]; at 1.2 µM 3% | [7]; at 3.7 µM 6% | [7]; at 11.0 µM 17% | [7]; at 33.0 µM 26% | [7]; at 100.0 µM 52% | [8]; at 1.2 µM 2% | [8]; at 3.7 µM 11% | [8]; at 11.0 µM 28% | [8]; at 33.0 µM 42% | [8]; at 100.0 µM 62% | [9]; [17] 3% | [9]; [18] 21% | [9]; at 50.0 µM 65.2% | [10]; at 1.2 µM 2% | [10]; at 3.7 µM 15% | [10]; at 11.0 µM 29% | [10]; at 33.0 µM 25% | [10]; at 100.0 µM 55%
active: [15]; at 50.0 µM 73.8% | [5]; at 50.0 µM 74.7%

c1ccc2c(c1)NC(NC1Nc3ccccc3N1)N2
active: [5]; [18] 70% | [9]; [18] 81%
inactive: [11]; at 1.2 µM 0% | [11]; at 3.7 µM 4% | [11]; at 11.0 µM 6% | [11]; at 33.0 µM 19% | [11]; at 100.0 µM 31% | [12]; at 1.2 µM 0% | [12]; at 3.7 µM 5% | [12]; at 11.0 µM 4% | [12]; at 33.0 µM 9% | [12]; at 100.0 µM 19% | [13]; at 1.2 µM 9% | [13]; at 3.7 µM 23% | [13]; at 11.0 µM 34% | [13]; at 33.0 µM 38% | [13]; at 100.0 µM 48% | [14]; at 1.2 µM -4% | [14]; at 3.7 µM -7% | [14]; at 11.0 µM -4% | [14]; at 33.0 µM 0% | [14]; at 100.0 µM 10% | [15]; at 1.2 µM 1% | [15]; at 3.7 µM 5% | [15]; [17] 9% | [15]; at 11.0 µM 8% | [15]; at 33.0 µM 23% | [15]; [18] 67% | [15]; at 50.0 µM 41.5% | [15]; at 100.0 µM 40% | [1]; at 1.2 µM 5% | [1]; at 3.7 µM 7% | [1]; [17] -3% | [1]; at 11.0 µM 10% | [1]; at 33.0 µM 16% | [1]; [18] 16% | [1]; at 50.0 µM 9.05% | [1]; at 100.0 µM 20% | [2]; at 1.2 µM -4% | [2]; at 3.7 µM -1% | [2]; at 11.0 µM 3% | [2]; at 33.0 µM 12% | [2]; at 100.0 µM 26% | [3]; [17] -4% | [3]; [18] 66% | [3]; at 50.0 µM 15.7% | [4]; at 1.2 µM -6% | [4]; at 3.7 µM -17% | [4]; at 11.0 µM -9% | [4]; at 33.0 µM -7% | [4]; at 100.0 µM 8% | [16]; [17] 13% | [16]; [18] 32% | [16]; at 50.0 µM -21.1% | [5]; at 1.2 µM -2% | [5]; at 3.7 µM -4% | [5]; [17] 19% | [5]; at 11.0 µM -2% | [5]; at 33.0 µM -2% | [5]; at 50.0 µM 10.8% | [5]; at 100.0 µM -10% | [7]; at 1.2 µM 3% | [7]; at 3.7 µM 1% | [7]; at 11.0 µM 4% | [7]; at 33.0 µM 10% | [7]; at 100.0 µM 14% | [8]; at 1.2 µM 0% | [8]; at 3.7 µM 3% | [8]; at 11.0 µM 9% | [8]; at 33.0 µM 12% | [8]; at 100.0 µM 16% | [9]; [17] 25% | [9]; at 50.0 µM 27.6% | [10]; at 1.2 µM 3% | [10]; at 3.7 µM 10% | [10]; at 11.0 µM 29% | [10]; at 33.0 µM 49% | [10]; at 100.0 µM 64%

From PubChem BioAssay (NCI)
